Assay outcomes: PubChem BioAssay, National Center for Advancing Translational Sciences (NCATS)
Compounds with a hit are over-represented: about 11% of the library has one in this group of screens.
HP1b chromo inh – HTS for Inhibitors of HP1-beta Chromodomain Interactions with Methylated Histone Tails; Chromobox protein homolog 1 (Homo sapiens), P83916; AlphaScreen HP1-beta / biotin-H3K9me3 peptide binding; Potency, µM (top dose mostly 114 µM), most hits filed as inhibitors; 390,000 tested, 0.56% active; note: nearly all actives have a fitted effect of over 70% in size
Target sequence (P83916 whole entry, looked up): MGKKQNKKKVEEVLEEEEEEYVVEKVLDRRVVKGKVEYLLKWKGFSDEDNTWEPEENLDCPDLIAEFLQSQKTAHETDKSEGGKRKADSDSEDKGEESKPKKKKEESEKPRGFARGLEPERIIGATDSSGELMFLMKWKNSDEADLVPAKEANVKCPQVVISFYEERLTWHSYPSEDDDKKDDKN
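Compound inhibition of the preformed complex between 50 nM HP1-beta and 50 nM biotinylated H3K9me3 peptide was read by AlphaScreen. Buffer was PBS pH 7.4 with 0.01% Tween-20. Incubations ran 30 min at room temperature, with 10 ug/mL donor/acceptor beads.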
G9a inh-1 – qHTS Assay for Inhibitors of Histone Lysine Methyltransferase G9a | G9a H3K9 monomethylation, AlphaScreen, 2 h | Histone-lysine N-methyltransferase EHMT2 (Homo sapiens), Q96KQ7 | AID 504332, 2011 | Potency, µM (titrated, usually from 102 µM), most hits filed as inhibitors | 350,000 tested, 8.8% active; note: nearly all actives have a fitted effect of over 75% in size
Target sequence (Q96KQ7 913-1193 limits assumed): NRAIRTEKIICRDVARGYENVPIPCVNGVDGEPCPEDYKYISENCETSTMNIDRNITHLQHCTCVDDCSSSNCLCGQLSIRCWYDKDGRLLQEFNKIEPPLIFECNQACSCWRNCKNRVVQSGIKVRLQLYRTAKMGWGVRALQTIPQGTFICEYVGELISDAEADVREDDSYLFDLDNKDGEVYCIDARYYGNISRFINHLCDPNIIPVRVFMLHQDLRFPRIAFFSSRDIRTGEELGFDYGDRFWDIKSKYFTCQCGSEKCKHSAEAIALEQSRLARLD
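Step 1: enzyme (final 20 nM) with compound, 15 min RT. Step 2: substrate peptide 500 nM and SAM 20 uM, 2 h RT. Step 3: anti-H3K9me1 antibody and AlphaScreen beads, 10 min, then plate read.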
VDR inh – Inhibitors of the vitamin D receptor (VDR): qHTS. Vitamin D3 receptor (Homo sapiens), P11473. VDR-SRC2-3 peptide fluorescence polarization, 2 h. Potency, µM, usual class: inhibitors. 400,000 tested, 0.93% active. AID 504847, 2011
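Fluorescence polarization assay measuring small-molecule disruption of VDR binding to the coregulator peptide SRC2-3. Compounds were pin-transferred (23 nl) into the reagent mix and incubated 2 h at room temperature before reading.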
JMJD2A Tudor inh – qHTS Assay for Inhibitors of JMJD2A-Tudor Domain. Potency, µM (doses to about 114 µM), most hits filed as inhibitors. AlphaScreen JMJD2A-Tudor / H3K4me3 peptide binding. Lysine-specific demethylase 4A (Homo sapiens), O75164. 390,000 tested, 4.4% active; note: nearly all actives have a fitted effect of over 50% in size
BAZ2B block – qHTS Assay for Inhibitors of BAZ2B | Bromodomain adjacent to zinc finger domain protein 2B (Homo sapiens), Q9UIF8 | AlphaScreen BAZ2B-H3K14Ac peptide displacement | Potency, µM (doses to about 114 µM), most hits filed as inhibitors | 360,000 tested, 4.4% active; note: nearly all actives have a fitted effect of over 60% in size
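BAZ2B (50 nM) with biotin-H3(5-23)K14Ac peptide (50 nM) in PBS pH 7.4, 0.01% Tween-20, preformed 30 min, then compound 30 min at room temperature; top concentration 110uM. AlphaScreen streptavidin donor/nickel chelate acceptor beads (10 ug/mL final), 20 min dark, signal read.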
PLK1 PBD inh – qHTS for Inhibitors of PLK1-PDB (polo-like kinase 1 - polo-box domain): Primary Screen; Serine/threonine-protein kinase PLK1 (Homo sapiens), P53350; Plk1 PBD binding of FITC phosphopeptide, fluorescence polarization; 360,000 tested, 2.8% active; AID 720504, 2013; Potency, µM, hits mostly inhibitors; note: series mostly up to about 57 µM; nearly all actives have a fitted effect of over 65% in size
JMJD2E confirm – Confirmation qHTS Assay for Inhibitors of Human Jumonji Domain Containing 2E (JMJD2E). shares compounds with JMJD2A Tudor inh. Potency, µM (series often up to 56.8 µM), hits mostly inhibitors. 140 tested, 93% active. Recombinant JMJD2E, FDH-coupled NADH fluorescence (FDH is formaldehyde dehydrogenase)
FDH inh – Counterscreen for JMJD2E Inhibitors: qHTS Assay for Inhibitors of Formaldehyde Dehydrogenase (FDH). 140 tested, 10% active. shares compounds with JMJD2A Tudor inh. FDH enzyme assay, NADH fluorescence kinetic. Potency, µM (highest dose often 56.7 µM), actives largely listed as inhibitors
G9a inh-2 – qHTS Assay for Inhibitors of Histone Lysine Methyltransferase G9a: Hit Confirmation; shares compounds with JMJD2A Tudor inh; Potency, µM, most hits filed as inhibitors; G9a H3K9 monomethylation, AlphaScreen, 2 h; 370 tested, 89% active; note: nearly all actives have a fitted effect of over 65% in size
RGS4 inh – qHTS for Inhibitors of Regulator of G Protein Signaling(RGS) 4: Hit Validation; shares compounds with JMJD2A Tudor inh; RGS4 GAP activity, Transcreener GDP fluorescence polarization; Potency, µM, most hits filed as inhibitors; 25 tested, 80% active; AID 602388, 2012
Target sequence (P49798 whole entry, looked up): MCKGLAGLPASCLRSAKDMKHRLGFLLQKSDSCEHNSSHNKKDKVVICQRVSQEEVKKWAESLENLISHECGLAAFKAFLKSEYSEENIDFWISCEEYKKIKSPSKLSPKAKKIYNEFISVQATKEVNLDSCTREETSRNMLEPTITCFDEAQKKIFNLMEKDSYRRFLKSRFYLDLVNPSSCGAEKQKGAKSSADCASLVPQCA
Numbers stand for hits; . = inactive; ? = inconclusive; / = no result given; ! = not active in a repeat; [ ] = remark or other dose. Calls come from the whole dose curve; as a rule, active = well fitted curve in the direction sought with a large enough effect; inconclusive = small, poorly fitted or top-dose-only effect, or another doubt; inactive = no such curve, though single readings can be large; an effect the other way counts as inactive or inconclusive.

SMILES	HP1b chromo inh	G9a inh-1	VDR inh	JMJD2A Tudor inh	BAZ2B block	PLK1 PBD inh	G9a inh-2	others
COc1ccccc1Nc1nc(-c2ccccc2)c(CC(=O)O)s1	.	?	.	.	.	/	/
CCN(CC)c1ccc(NC(=O)Nc2ccc(C(C)=O)cc2)cc1	.	1.4µM	.	.	.	.	0.32
CCOc1cccc(CNc2ccc(O)cc2)c1OCc1ccc(Cl)cc1Cl	?	2.5µM	50µM	.	?	.	2.5
O=C(O)/C=C/c1cn(-c2ncc(C(F)(F)F)cc2Cl)c2ccccc12	.	.	.	.	.	.	/
Cc1onc(-c2ccccc2)c1C(=O)N1CCC(C)(C(=O)O)C1 (stereo not drawn)	/	/	/	/	/	.	/
COc1ccc(N2CCN(C(CNC(C)=O)c3ccco3)CC2)cc1 (stereo not drawn)	.	?	.	.[11.4 µM]	.	.	/
CN(C)C(CNC(=O)CCc1c[nH]c2ccccc12)c1ccccc1 (stereo not drawn)	.	.	.	.	.	.	/
COCCNC(=O)Cn1nc(C)c([N+](=O)[O-])c1C	.	.	.	.	.	.	/
COc1ccccc1-c1nc(C#N)c(N2CC(C)CC(C)C2)o1 (stereo not drawn)	.	?	.	.	?	.	/
CCN(CC)c1ccc(NC(=O)COC(=O)c2ccc3ccccc3n2)cc1	?	?	.	?	50µM	.	6.3
Cc1cc(C)cc(NC(=O)CSc2n[nH]c(-c3cccnc3)n2)c1	.	.	.	.	.	.	/
Cc1ccc(NC2CCCN(C(=O)c3cccc(-c4ncc[nH]4)c3)C2)cc1C (stereo not drawn)	.	?	.	?	?	.	/
Oc1ccc(CN2CCCc3ccccc32)c2cccnc12	?	1.6µM	79µM	?	35µM	?	/	JMJD2E confirm=1.3µM;FDH inh=.
COc1ccc(Br)cc1CNc1ccc(N2CCOCC2)cc1	?	?	.	40µM	28µM	.	3.2
CNc1ncncc1-c1ccccc1C(F)(F)F	/	?	?	/	/	/	/	RGS4 inh=27
Cc1cc(C(=O)N2CCCc3ccccc32)ccc1[N+](=O)[O-]	.	/	.	.	.	.	/
CCN(CC)c1ccc(NC(=O)c2cc(OC)cc(OC)c2)c(C)c1	.	2.5µM	.	?	40µM	.	3.2
COc1cc(S(=O)(=O)N2CCN(C(=O)c3ccccc3F)CC2)c(OC)cc1NC(C)=O	.	.	.	.	.	.	/
O=C(O)CCc1ccc(-c2cccs2)o1	?	?	?	100µM	56µM	?	7.9
Cc1nc2ncccn2c1-c1csc(Nc2ccc(S(N)(=O)=O)cc2)n1	.	/	.	.	.	.	/
COc1ccc(C2/C=C\CN(S(=O)(=O)CC34CCC(CC3=O)C4(C)C)CC(=O)N2Cc2ccc(F)cc2)cc1 (stereo not drawn)	.	/	.	.	/	/	/
c1ccc(-c2ccc3c(c2)NCCN3)cc1	?	?	.	45µM	56µM	.	0.56
CCN(CC)C(=O)C1CCN(Cc2cccc(OCc3ccccc3)c2)CC1	56µM	2.8µM	.	50µM	35µM	.	28
Cc1cc(C)n(-c2nnc(NC(C)(C)C)nn2)n1	.	.	.	.	.	.	/
Cc1ccc(NC(=O)CN(C)Cc2c(O)ccc3ccccc23)cc1	.	1.4µM	79µM	79µM	.	3.8µM	0.63
SMILES	HP1b chromo inh	G9a inh-1	VDR inh	JMJD2A Tudor inh	BAZ2B block	PLK1 PBD inh	G9a inh-2	others
CCN(CC(=O)Nc1ccc(NC(C)=O)cc1)Cc1c(O)ccc2cc(Br)ccc12	71µM	1.8µM	?	50µM	50µM	9.5µM	0.45
COc1ccc(N=C2SCC(=O)N2c2ccc(OC)cc2)cc1	.	.	.	.	.	.	/
Cc1cccc(OCC(=O)N(C)CCc2ccccn2)c1	?	?	.	?	35µM	.	10
COCCNC(=O)CCn1c(=O)[nH]c2cc(OC)c(OC)cc2c1=O	.	.	.	.	.	/	/
Cc1ccc(NC2CCCN(C(=O)c3cn4cc(Cl)ccc4n3)C2)cc1C (stereo not drawn)	.	?	.	.	?	.	32
CCOC(=O)c1cc(-c2ccc(C)cc2)n(CCC(=O)NCCc2ccc(C)cc2)c1C	.	.	.	.	.	/	/
CCCCc1c(O)c2ccccc2n(CCCC)c1=O	.	.	.	.	.	.	/
CN(C)c1cccc(C(=O)Nc2cccc(F)c2)c1	.	?	?	.	?	.	7.1
COc1ccc(CNC(=O)C(=O)NCC(c2cccnc2)N2CCN(c3ccccc3)CC2)cc1 (stereo not drawn)	.	.	.	.	.	/	/
CCCn1cnc2cc(NCc3ccc(OC)cc3OC)ccc21	.	2.8µM	.	?	40µM	/	5.8
COc1ccc(C2C(=O)N(C3CCCCC3)CC(=O)N2C2CCCC2)cc1 (stereo not drawn)	.	.	.	.	.	.	/
CC[C@H](C)[C@H](NC(=O)[C@H](Cc1ccc(O)cc1)NC(=O)[C@H](Cc1cnc[nH]1)NC(=O)[C@H](CCCNC(=N)N)NC(=O)[C@H](CC(C)C)NC(=O)[C@H](C)NC(=O)[C@H](CO)NC(=O)[C@H](Cc1ccc(O)cc1)NC(=O)[C@H](Cc1ccc(O)cc1)NC(=O)[C@H](CCCNC(=N)N)NC(=O)[C@H](C)NC(=O)[C@H](CC(C)C)NC(=O)[C@H](CC(=O)O)NC(=O)[C@H](CCC(=O)O)NC(=O)[C@H](C)NC(=O)[C@@H]1CCCN1C(=O)[C@H](C)NC(=O)[C@H](CC(=O)O)NC(=O)[C@H](CCC(=O)O)NC(=O)CNC(=O)[C@@H]1CCCN1C(=O)[C@H](CC(N)=O)NC(=O)[C@H](CC(=O)O)NC(=O)[C@@H]1CCCN1C(=O)[C@H](CCCCN)NC(=O)[C@H](CO)NC(=O)[C@@H]1CCCN1C(=O)[C@@H](N)Cc1ccc(O)cc1)C(=O)N[C@@H](CC(N)=O)C(=O)N[C@@H](CC(C)C)C(=O)N[C@@H](CC(C)C)C(=O)N[C@H](C(=O)N[C@@H](CCCNC(=N)N)C(=O)N1CCC[C@H]1C(=O)N[C@@H](CCCNC(=N)N)C(=O)N[C@@H](Cc1ccc(O)cc1)C(N)=O)[C@@H](C)O	/	/	.	/	/	/	/
CCOc1cccc(CNc2ccc(O)cc2)c1OCc1ccccc1Cl	?	4.5µM	40µM!	45µM	?	.	3.2
Cc1ccccc1S(=O)Cc1ccc(C(=O)NC2CCCCCC2)o1 (stereo not drawn)	.	.	.	.	/	/	/
